Columns and labels:
Conditions in all cases: mESC; 2uM; 72 h treatment, harvest day 5
[1] = compound: O=c1cc(N2CCOCC2)oc2c(-c3ccc4c(c3)OCCO4)csc12; assay: fraction of edited reads among all mapped reads; higher = more Cas9 editing
Mercaptopurine (6-MP) = compound: S=c1[nH]cnc2nc[nH]c12 [Mercaptopurine (6-MP)]; assay: as above
[2] = compound: S=c1nc[nH]c2nc[nH]c12 [6-Mercaptopurine (6-MP) Monohydrate]; assay: as above
[3] = compound: CC(=O)O/N=C1\C(=O)N(Cc2cc(Cl)ccc2Cl)c2ccc(Cl)cc21; assay: fraction of microhomology deletions among edited reads; higher = more MH deletions
[4] = compound: CC(C)(C#N)c1ccc(N2C(=O)OCc3cnc4ccc(-c5cnc6ccccc6c5)cc4c32)cc1; assay: as above
[5] = compound: CCCCOc1c(C(=O)c2c(F)cc(C)cc2F)c[nH]c2nncc1-2; assay: as above
[6] = compound: CCN1CCN(CC(=O)Nc2ccc(-c3cccc4c(=O)cc(N5CCOCC5)oc34)c3sc4ccccc4c23)CC1; assay: as above
[7] = compound: CCc1c2c(nc3ccc(OC(=O)N4CCC(N5CCCCC5)CC4)cc13)-c1cc3c(c(=O)n1C2)COC(=O)[C@]3(O)CC [Irinotecan HCl Trihydrate]; assay: as above
[8] = compound: CCn1c(=O)c(-c2ccc(Cl)cc2Cl)cc2cnc(Nc3ccc(N4CCNCC4)c(F)c3)nc21; assay: as above
[9] = compound: CNc1ccc([N+](=O)[O-])c(Nc2ccc3[nH]ncc3c2)n1; assay: as above

Target	fraction of edited reads among all mapped reads [1]	fraction of edited reads among all mapped reads (Mercaptopurine (6-MP))	fraction of edited reads among all mapped reads [2]	fraction of microhomology deletions among edited reads [3]	fraction of microhomology deletions among edited reads [4]	fraction of microhomology deletions among edited reads [5]	fraction of microhomology deletions among edited reads [6]	fraction of microhomology deletions among edited reads [7]	fraction of microhomology deletions among edited reads [8]	fraction of microhomology deletions among edited reads [9]
32.0 (DMSO control at this site: 1-bp insertion 0.03, MH deletion 0.85, edited 0.898) AGAAGTCCAGGATCAGGGGGACTGGGGTCGGGAGGGTGGGGCAGGAAGGAAGCCAGAATCA	0.84	0.906	0.874	0.93	0.904	0.914	0.912	0.901	0.905	0.895
16.0 (DMSO control at this site: 1-bp insertion 0.172, MH deletion 0.29, edited 0.05) CGGACTGCACACATGGGTAGGATCGTGCACGCGAGGTAGGATCGTGCACGCGAAGTTATTC	0.0306	0.0811	0.0574	0.319	0.293	0.294	0.34	0.252	0.308	0.252
21.0 CGATTGAGAGTCAAACGGGCCAGAAAACTCCGGGAACGGGCCAGAAAACTCCGGGGCATGG	0.0627	0.169	0.117	0.191	0.163	0.144	0.276	0.188	–	0.197
19.0 (DMSO control at this site: 1-bp insertion 0.121, MH deletion 0.101, edited 0.057) TCTGCAGGGGTCGGAACCCGGGGGCTAGGGCTATCCCGGGGGCTAGGGCTATTAGCGAACC	0.0353	0.0901	0.0729	0.203	0.175	0.215	0.187	0.222	0.147	0.197
41.0 (DMSO control at this site: 1-bp insertion 0.022, MH deletion 0.754, edited 0.115) AAAGAGACAGCAGGTATGAATCCATCTTCCTGACCCTTGGGACCAGCCGGGGCAGTGAAGC	0.0713	0.161	0.116	0.745	0.754	0.717	0.792	0.729	0.738	0.742
22.0 (DMSO control at this site: 1-bp insertion 0.573, MH deletion 0.229, edited 0.045) CTGATGGTTGAAGGATTTAGCCGGGGTCCTAGACGCCGGGGTCCTAGACGAAAGGGCCACG	0.0255	0.0686	0.0558	0.159	0.162	0.122	0.296	0.125	0.168	0.117
17.0 (DMSO control at this site: 1-bp insertion 0.112, MH deletion 0.348, edited 0.058) CCATAGCGCGATAAATATGACGGCTCATCCTGTATGACGGCTCATCCTGTATCAACTGTCC	0.037	0.0873	0.069	0.396	0.391	0.416	0.509	0.411	0.358	0.402
45.0 (DMSO control at this site: 1-bp insertion 0.017, MH deletion 0.666, edited 0.101) TTACACAGCATGAACTGCTAGGTGATGATGTCAGATTCGGTTTTACTAACTTCTCCAAAAA	0.0613	0.128	0.092	0.623	0.655	0.62	0.654	0.631	0.655	0.622
27.0 CCAGAATTAGAACATATCATCTGGACCCTTTTCCATCTGGACCCTTTTCCAGCACACCCTG	0.0389	0.0718	0.0546	0.162	0.195	0.138	–	0.0693	–	0.225

From the supplement of paper PMC8387472
